Compound activity from PubChem BioAssay.
RGS8-Gao reg – modulates binding of RGS8 to human Galphao; P09471; multiplexed bead flow cytometry; actives lie on both sides; response (percent of control binding), % at 10 µM; 0.34% of 220,000 active; AID 1423; in the data active = response below about 60% or above about 140%; inactive = in between;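 also: Galphao activated as the GDP aluminium fluoride complex binding bead-coupled RGS8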
Target sequence (P09471 whole entry, looked up): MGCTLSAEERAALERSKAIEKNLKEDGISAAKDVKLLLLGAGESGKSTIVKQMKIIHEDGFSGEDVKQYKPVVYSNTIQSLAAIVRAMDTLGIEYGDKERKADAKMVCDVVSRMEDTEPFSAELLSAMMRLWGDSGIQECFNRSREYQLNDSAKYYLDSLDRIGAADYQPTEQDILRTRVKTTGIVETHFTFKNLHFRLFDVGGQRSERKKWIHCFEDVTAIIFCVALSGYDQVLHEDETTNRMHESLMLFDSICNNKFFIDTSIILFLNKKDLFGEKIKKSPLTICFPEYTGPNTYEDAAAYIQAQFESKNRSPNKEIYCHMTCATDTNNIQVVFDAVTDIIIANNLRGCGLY
Avidin fluor – compound fluoresces at 488/530 nm on avidin beads; 0.38% of 220,000 active; fluorescence (KMESF) at 10 µM; AID 1775; compound fluorescence 488/530 nm, flow cytometry; active compounds read high; in the data active = fluorescence above about 47
RGS16-Gao – RGS16-Galphao interaction regulator (human); O15492+P09471; bead-based flow cytometry RGS16-Galphao binding, fluorescence; actives lie on both sides; binding response (% of control), % at 10 µM; 0.38% of 220,000 active;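 also: Galphao activated by GDP with aluminum fluoride before binding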
RGS4-Gao reg – human RGS4-Galphao interaction regulation; P09471; binding response (% of control), % at 10 µM; Multiplexed bead flow cytometry, RGS4-Galphao binding; actives lie on both sides; AID 1415; 0.33% of 220,000 active; in the data active = binding response below about 49% or above about 150%; inactive = in between;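 also: fluorescent Galphao activated with aluminum fluoride binding bead-coupled RGS4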
GSH fluor – GSH bead compound fluorescence profile | AID 1776 | GSH beads flow cytometry, compound fluorescence 488/530 nm; active compounds read high | 0.25% of 190,000 active | fluorescence (KMESF) at 10 µM; in the data active = fluorescence above about 89;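 also: glutathione beads carrying GST-tagged Bcl family fusion proteins plus one bare bead set; values are compound well signal with DMSO vehicle wells as background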
RGS7-Gao – regulators of human RGS7-Galphao interaction. Multiplexed bead flow cytometry, RGS7-Galphao binding; actives lie on both sides. binding response (% of control), % at 10 µM. 0.35% of 220,000 active; in the data active = binding response below about 49% or above about 150%; inconclusive = no clear call, values can overlap the other calls; inactive = in between;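 also: fluorescent Galphao held in activated GDP-AlF4 state binding bead-coupled RGS7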
RGS4-Gao HTS – RGS4-Galphao interaction regulator (human); shares compounds with RGS16-Gao; 99% of 1,600 active; multiplexed bead flow cytometry, RGS–Galpha-o binding; RGS4–Galpha-o binding response, % at 10 µM;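 also: fluorescently labeled Galpha-o bound to GDP with aluminium fluoride binding biotinylated RGS beads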
Biotin-avidin – biotin-avidin bead binding disruption counter-screen; shares compounds with RGS16-Gao; 1,700 tested, under 10 active; streptavidin beads, fluorescein-biotin binding, flow cytometry; inhibition, % at 10 µM;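 active = inhibition above 50%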;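 also: median green fluorescence of gated singlet beads compared with DMSO control wells; 0% = DMSO wells and 100% = complete loss of bead fluorescence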
RGS8-Gao confirm – confirmation of regulators of human RGS8-Galphao interaction. shares compounds with RGS16-Gao. bead-based flow cytometry RGS8-Galphao binding, fluorescence; actives lie on both sides. binding response (% of control), % at 10 µM. 3% of 1,700 active. AID 1836; in the data active = binding response below about 72% or above about 130%; inactive = in between;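 also: Galphao activated as GDP AlF4 complex before binding bead RGS8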
RGS7-Gao confirm – confirmation of regulators of human RGS7-Galphao interaction | shares compounds with RGS16-Gao | bead-based flow cytometry RGS7-Galphao binding; actives lie on both sides | response (percent of control binding), % at 10 µM | 7.8% of 1,700 active; in the data active = response below about 75% or above about 130%; inactive = in between;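 also: fluorescent Galphao activated with GDP and aluminum fluoride binding bead-coupled RGS7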
RGS16-Gao conf – RGS16-Galphao interaction regulation, single point confirmation | shares compounds with RGS16-Gao | bead-based flow cytometry, RGS16-Galphao binding; actives lie on both sides | response (% of control binding), % at 10 µM | 4% of 1,700 active; in the data active = response below about 74% or above about 130%; inactive = in between;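 also: Galphao activated as the GDP aluminium fluoride complex binding bead-coupled RGS16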
RGS4-Gao single – RGS4-Galphao interaction regulation, single point confirmation. shares compounds with RGS16-Gao. RGS4-Galphao binding, multiplexed bead flow cytometry; actives lie on both sides. binding response (% of control), % at 10 µM. 4% of 1,700 active; in the data active = binding response below about 74% or above about 130%; inactive = in between
RGS19-Gao single – confirmation of regulators of human RGS19-Galphao interaction; shares compounds with RGS16-Gao; bead-based flow cytometry RGS19-Galphao binding; actives lie on both sides; response (percent of control binding), % at 10 µM; 5% of 1,700 active; in the data active = response below about 50% or above about 160%; inactive = in between;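 also: 100% = no compound control and 0% = blank background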
Target sequence (P09471 whole entry, looked up): as above
Target sequence (P49795 whole entry, looked up): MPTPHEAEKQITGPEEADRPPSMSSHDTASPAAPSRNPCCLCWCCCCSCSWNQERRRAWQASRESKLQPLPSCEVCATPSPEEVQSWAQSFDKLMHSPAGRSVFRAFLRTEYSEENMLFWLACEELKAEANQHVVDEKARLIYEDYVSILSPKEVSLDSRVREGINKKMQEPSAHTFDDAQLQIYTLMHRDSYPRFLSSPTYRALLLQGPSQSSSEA
The depositor's hits bear a star; [ ] = remark or other dose. This is a sample that favours compounds with a hit; in the whole collection about 1.2% have one here. Unless noted, no rule for the calls is given here.

For O=Cc1ccc(O)c(O)c1 the results were RGS8-Gao reg 88, Avidin fluor 7, RGS16-Gao 83, RGS4-Gao reg 84, GSH fluor 19 and RGS7-Gao 82.
Screening COC(=O)C1=C(N)Oc2cc(C)n(Cc3cccnc3)c(=O)c2C1c1cccc(OC)c1OC (stereo not drawn) returned RGS8-Gao reg 91, Avidin fluor 148*, RGS16-Gao 118, RGS4-Gao reg 125, GSH fluor 28, RGS7-Gao 240*[activator], RGS4-Gao HTS 125*, Biotin-avidin -1, RGS8-Gao confirm 100, RGS7-Gao confirm 101, RGS16-Gao conf 102, RGS4-Gao single 101 and RGS19-Gao single 94.
`Oc1ccc(N=Cc2ccc(O)c(O)c2)cc1` gave RGS8-Gao reg 61, Avidin fluor 2, RGS16-Gao 0, RGS4-Gao reg 59, GSH fluor 6, RGS7-Gao 49*, RGS4-Gao HTS 59*, Biotin-avidin -3, RGS8-Gao confirm 89, RGS7-Gao confirm 86, RGS16-Gao conf 88, RGS4-Gao single 89 and RGS19-Gao single 81.
For COC(=O)c1c(NC(=O)COC(=O)CCS(=O)(=O)c2ccc(C)cc2)sc(C)c1C the results were RGS8-Gao reg 106, Avidin fluor 3, RGS16-Gao 255*[activator], RGS4-Gao reg 92, GSH fluor 9, RGS7-Gao 83, RGS4-Gao HTS 92*, Biotin-avidin 1, RGS8-Gao confirm 104, RGS7-Gao confirm 139*[activator], RGS16-Gao conf 115, RGS4-Gao single 118 and RGS19-Gao single 160*[activator].
Screening Cn1c(SCC(=O)c2ccccc2)nnc1-c1cccc(N)c1 returned RGS8-Gao reg 89, Avidin fluor -2, RGS16-Gao -92*, RGS4-Gao reg 60, GSH fluor 47, RGS7-Gao 77, RGS4-Gao HTS 60*, Biotin-avidin -1, RGS8-Gao confirm 104, RGS7-Gao confirm 108, RGS16-Gao conf 106, RGS4-Gao single 105 and RGS19-Gao single 105.
`COCCN(C(=O)CCCC(=O)Nc1ccccn1)C(C(=O)NC1CCCCC1)c1ccc(C)cc1` (stereo not drawn) gave RGS8-Gao reg 105, Avidin fluor 23, RGS16-Gao 105, RGS4-Gao reg 107, GSH fluor 4 and RGS7-Gao 111.
CNc1nc(-c2ccc3c(c2)CCN3C(=O)c2ccc(F)cc2)cs1 was read as RGS8-Gao reg 102, Avidin fluor 12, RGS16-Gao 109, RGS4-Gao reg 103, GSH fluor 13 and RGS7-Gao 100.
O=C(Nc1nnc(-c2ccco2)o1)c1ccc(S(=O)(=O)N2CCCC2)cc1 was read as RGS8-Gao reg 104, Avidin fluor 5, RGS16-Gao 99, RGS4-Gao reg 99, GSH fluor 19 and RGS7-Gao 105.
CC(OC(=O)c1cc2sccc2n1C)C(=O)NCC1CCCO1 (stereo not drawn) was read as RGS8-Gao reg 101, Avidin fluor 12, RGS16-Gao 102, RGS4-Gao reg 97, GSH fluor 13 and RGS7-Gao 101.
`Cn1ccnc1SCC(=O)Nc1cccc2ccccc12` gave RGS8-Gao reg 111, Avidin fluor 7, RGS16-Gao 131, RGS4-Gao reg 103, GSH fluor 11 and RGS7-Gao 103.
Screening O=C(CNC(=O)c1ccccc1)Nc1cccc(C(F)(F)F)c1 returned RGS8-Gao reg 193*[activator], Avidin fluor 560*, RGS16-Gao active[activator], RGS4-Gao reg 762*[activator], GSH fluor 211*, RGS7-Gao 845*[activator], Biotin-avidin 3, RGS8-Gao confirm 95, RGS7-Gao confirm 72*, RGS16-Gao conf 85, RGS4-Gao single 83 and RGS19-Gao single 64.
For COc1ccccc1NC(=O)Cn1nnc(-c2ccccc2NC(=O)c2ccco2)n1 the results were GSH fluor 10, Biotin-avidin -1, RGS8-Gao confirm 103, RGS7-Gao confirm 103, RGS16-Gao conf 103, RGS4-Gao single 105 and RGS19-Gao single 101.
Screening Cc1cc(C)nc(NNC(=O)NC2CCCCC2)n1 returned RGS8-Gao reg 2.4*, Avidin fluor -2, RGS16-Gao -20*, RGS4-Gao reg -11*, GSH fluor 14, RGS7-Gao -8.8*, Biotin-avidin 0, RGS8-Gao confirm 113, RGS7-Gao confirm 119, RGS16-Gao conf 119, RGS4-Gao single 112 and RGS19-Gao single 107.
For N#C/C(=C\c1ccc(N2CCCCC2)o1)C(N)=O the results were RGS8-Gao reg 104, Avidin fluor 11, RGS16-Gao 101, RGS4-Gao reg 104, GSH fluor 18 and RGS7-Gao 103.
For CCCCN(CCCC)c1cn[nH]c(=O)c1Cl the results were RGS8-Gao reg 13*, Avidin fluor 1, RGS16-Gao 9.8*, RGS4-Gao reg 22*, GSH fluor 12, RGS7-Gao 16*, Biotin-avidin 0, RGS8-Gao confirm 104, RGS7-Gao confirm 109, RGS16-Gao conf 109, RGS4-Gao single 103 and RGS19-Gao single 107.
Screening Cc1nn(-c2ccccc2)c(C)c1NC(=O)Cc1cccs1 returned RGS8-Gao reg 68, Avidin fluor 6, RGS16-Gao 58, RGS4-Gao reg 56, GSH fluor 17 and RGS7-Gao 55.
